Reference: PubChem BioAssay AID492948 (National Center for Advancing Translational Sciences (NCATS), 2010)
Results filed as inconclusive are left out. Active and inactive are the calls of the source. The call rests on the fitted dose curve; in most records, active means well fitted activation curve with a large enough effect; inconclusive means small, poorly fitted or top-dose-only effect; inactive means no such curve, though single readings can be large or run the other way.

Assay: qHTS Assay for Agonists of the Relaxin Receptor RXFP1: V1B Hit Validation;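 further: counter-screen in HEK293 cells expressing V1B rather than RXFP1 for selectivity; nearly all actives have a fitted effect of over 65% in size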;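 on activation: cAMP accumulation with PDE4 inhibitor Ro 20-1724 present during compound exposure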
Conditions: HEK293 V1B cells, cAMP TR-FRET, 30 min; series mostly up to 115 µM
Source text: NIH Chemical Genomics Center [NCGC]
NIH Molecular Libraries Probe Production Centers Network [MLPCN]
Assay Submitter (PI): Alexander Agoulnik
The relaxin hormone is involved in the variety of biological functions in normal tissues and diseases. The role of relaxin is well-established in female reproduction and parturition, mammary gland and endometrial development, maintenance of myometrial quiescence during pregnancy. Relaxin signaling through its G protein-coupled receptor (GPCR) RXFP1 results in ECM remodeling through regulation of collagen deposition, cell invasiveness, proliferation and overall tissue homeostasis. […] Recombinant human relaxin (rhRlx) is currently being tested in clinical trials as a protective agent in congestive heart failure, in treating severe preeclampsia, and as an anti-fibrotic agent in systemic sclerosis.
Upon relaxin binding RXFP1 activation leads to the activation of adenylate cyclase (AC) via Gs. cAMP will activate PKA, which phosphorylates many signaling proteins. Thus, detection of cAMP increase is an easy and reliable indication of relaxin receptor activation. To screen for agonists of the relaxin receptor, a HEK293T cell line stably transfected with RXFP1 was used. RXFP1 activation was assayed by changes in cAMP levels as detected with a time-resolved fluorescence energy transfer (TR-FRET) cAMP detection kit.
This assay measures activation of a cell expressing […], another GPCR targeted by relaxin, to determine the selectivity of compounds for RXFP1.
NCGC Assay Protocol Summary:
This is a cell-based assay for cAMP second messenger response to screen for agonists of the RXFP2 receptor. The assay was conducted in the presence of a PDE4 inhibitor (Ro 20174). The cells were lysed and the cAMP levels were measured with a TR-FRET cAMP kit. Presence of cAMP in the cell lysate disrupts binding between the cryptate-labeled anti-cAMP and d2-labeled cAMP pair, leading to a decrease in the TR-FRET signal. Data were normalized to the controls for basal activity (buffer only) and 100% activity (29 nM porcine relaxin). The EC50 values were determined from concentration-response data modeled with the standard Hill equation
1536-well assay protocol for the HEK293 V1B cAMP assay:
(1) Add 3 ul HEK293 RXFP2 cell culture. 2000 cells/well in DMEM/F12, 10% FBS, 1x Pen/Strep (dispensed offline with MultiDrop Combi).
(3) Add 23 nl compounds in DMSO solution. Final concentration was 0.5 - 58 uM.
(4) Incubate 30 min at 37C, 5% CO2.
(5) Add 1 ul cAMP-d2 in lysis buffer (HTRF cAMP HiRange kit, CisBio).
(6) Add 1 ul anti-cAMP antibody-cryptate in lysis buffer (HTRF cAMP HiRange kit, CisBio).
(7) Incubate 30 min at room temperature.
(6) Detect the assay plate in a ViewLux plate reader (PerkinElmer) with Ex=320 nm, Em1=615 nm and Em2=665 nm.
Keywords: relaxin, RXFP1, RXFP2, G-protein coupled receptor, cAMP, agonist, high throughput screening, MLSMR, MLSCN, NIH Roadmap, qHTS and NCGC
Potency means the concentration at half of the fitted maximal effect.

Compound	Potency
CCNC(=O)[C@H]1O[C@@H](n2cnc3c(N)ncnc32)[C@H](O)[C@@H]1O	1.94 µM (active)
O=c1[nH]c(O)c(N=Nc2ccc([N+](=O)[O-])cc2)c(=O)[nH]1	17.3 µM (active)
Cn1c(O)c(N=Nc2cccc(S(=O)(=O)N3CCOCC3)c2)c(=O)n(C)c1=O	13.8 µM (active)
Nc1ncc2[nH]cnc2n1	24.5 µM (active)
O=C(O)c1sc2cc(Cl)ccc2c1Cl	19.4 µM (active)
CCC(Oc1cc(Cl)ccc1Cl)C(=O)N1CCC2(CC1)OCCO2 (configuration not stated)	inactive
O=C1OCc2cc(N=Nc3c(O)[nH]c(=O)[nH]c3=O)ccc21	15.4 µM (active)
